In ChEMBL document CHEMBL3433997, “St. Jude Leishmania screening dataset” (2016) one finds inhibition data, which are given here for 40 molecules.

For the assay, the target named is Solute carrier family 2, facilitated glucose transporter member 1 (Homo sapiens) (UniProt P11166). The assay is described as follows: ST_JUDE_LEISH: Cytotoxicity at 2uM final concentration against transgenic Leishmania Mexicana promastigotes LmGLUT1 that are glucose transport deficient and complemented with the human glucose transporter GLUT1. Activity is measured by DNA content using SYBR green in vitro. The class given is functional.
Chain of Solute carrier family 2, facilitated glucose transporter member 1 (Homo sapiens) (P11166 whole entry): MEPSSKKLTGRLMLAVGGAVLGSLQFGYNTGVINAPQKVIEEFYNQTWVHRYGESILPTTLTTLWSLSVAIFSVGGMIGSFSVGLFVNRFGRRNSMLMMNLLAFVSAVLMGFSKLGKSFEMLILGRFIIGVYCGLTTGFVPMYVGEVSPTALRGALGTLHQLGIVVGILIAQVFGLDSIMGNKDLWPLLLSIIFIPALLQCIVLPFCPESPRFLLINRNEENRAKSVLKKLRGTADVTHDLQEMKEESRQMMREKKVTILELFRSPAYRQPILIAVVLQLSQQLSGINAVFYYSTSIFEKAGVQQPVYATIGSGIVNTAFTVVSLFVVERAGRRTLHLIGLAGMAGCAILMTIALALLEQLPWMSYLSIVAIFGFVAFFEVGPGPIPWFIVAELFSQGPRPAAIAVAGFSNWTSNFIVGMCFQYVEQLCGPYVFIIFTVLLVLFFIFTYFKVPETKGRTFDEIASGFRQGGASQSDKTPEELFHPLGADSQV
Consider `COc1ccccc1CCNc1nc(C)cc(N[C@@H](CC(C)C)C(=O)NCc2cccc(F)c2)n1`, for which the inhibition (as a rule, the relative decrease from the control value, in per cent) came to 9.56%.

With `CCC1(c2ccccc2)N=C(N)N(CCCc2ccccc2)C1=O` (stereo not given), the inhibition amounted to 2.53%.

Turning to `Cc1cc(C2CCN(CCCCNC(=O)c3ccc(-c4ccc(C#N)cc4)cc3)CC2)c(C)cc1OCCO`, the inhibition is 10%.

Regarding `Cc1cc(F)ccc1Nc1nc(N(C)c2ccccc2)c2cc(OCCN(C)C)ccc2n1`, the inhibition was determined as 7.87%.

`N=c1sc2ccccc2n1CC(O)c1ccc(Cl)c(Cl)c1` (stereo not given): the inhibition is -1.41%.

As for `Cc1nn(-c2ccc(Cl)cc2)c2[nH]c(CN3CCN(c4cccc(Cl)c4)CC3)cc(=O)c12`, the inhibition was found to be 20.2%.

Regarding `CC(=O)Nc1ccc(-c2nc3ccc(-c4nc5ccc(NC(C)=O)cc5[nH]4)cc3[nH]2)cc1`, the inhibition stood at 5.99%.

`COc1ccc(CNCc2cccc(-c3cccc(-c4nc5ccccc5[nH]4)c3)c2)cc1`: the inhibition was 7.86%.

As to `Cc1cc(N[C@@H](CC(C)C)C(=O)NCc2cccc(F)c2)nc(NCCc2ccccc2)n1`, the inhibition was 3.97%.

Take `CCn1c(Sc2ccc([N+](=O)[O-])c(C#N)c2)nnc1-c1cccc(Cl)c1`: the inhibition stood at 1.53%.

For `Nc1c(-c2ccc(C(=O)NCCNCc3ccccc3)cc2)cnn1-c1ccc(C(F)(F)F)cc1`, the inhibition stood at 3.28%.

In the case of `O=C(/C=C/c1ccc(Cl)c(Cl)c1)NCCCCCCN1CCCN(C(=O)Nc2cccc(Cl)c2)CC1`, the inhibition is -1.03%.

On to `CN(CCO)Cc1ccc(-c2ccc(NS(=O)(=O)c3cccc4cccnc34)cc2)cc1`, for which the inhibition came to 75.1%.

As to `C=CCN(c1nc(NC)nc(NCc2c(OC)cccc2OC)n1)C1CCCC1`, the inhibition was 5.12%.

On to `COc1ccc(-c2cnc3[nH]cc(-c4ccc(C(=O)O)cc4)c3c2)cn1`, for which the inhibition is -1.03%.

As to `CC(=O)Nc1ccc(C(=O)Nc2cccc(-c3ccc(-c4nc5ccccc5[nH]4)s3)c2)cn1`, the inhibition stood at 4.38%.

On to `CCC[C@@H]([C@@H](CC1CCCCC1)C(=O)N[C@H](C(=O)Nc1ccccn1)[C@H](C)CC)N(O)C=O`, for which the inhibition stood at 3.49%.

As to `Cc1cc(NC(=O)NCCN2CCC(NS(=O)(=O)c3ccc(C(F)(F)F)cc3)C2)c2ccccc2n1` (stereo not given), the inhibition is 11.8%.

Regarding `CCCCNc1nccc2ccc(-c3ccncc3)cc12`, the inhibition was 3.45%.

Take `COc1ccc(CNc2ncnc3c2[nH]c2ccc(F)cc23)cc1`: the inhibition was 7.12%.

Consider `CC1(C)NC(N)=NC(=N)N1OCCCNC(=O)c1ccc(C(=O)NCCCON2C(=N)N=C(N)NC2(C)C)cc1`, for which the inhibition was found to be 0.28%.

`Oc1ccc(CCNc2nc(NCCCOc3cccc(-c4ccccc4)c3)nc(N3CCNCC3)n2)cc1`: the inhibition was 2.65%.

Turning to `Cn1cncc1C(=O)Nc1cccc(-c2ccc(-c3nc4cc(F)ccc4[nH]3)s2)c1`, the inhibition is 3.18%.

Consider `CC(C)(C)NCC(O)COc1ccc(Cl)cc1C1=NNC(=O)CC1` (stereo not given), for which the inhibition amounted to 1.53%.

For the molecule `O=C1NC(c2ccccc2)C2(CCN(CC(O)COc3cccc4ncccc34)CC2)O1` (stereo not given), the inhibition came to 2.46%.

As for `CS(=O)(=O)n1c(CN2CCN(c3ncc(C(F)(F)F)cc3Cl)CC2)nc2ccccc21`, the inhibition came out at 8.28%.

In the case of `O=C(CNC(=O)c1ccc(O)cc1)Nc1cccc(-c2cccc(-c3nc4cc(C(F)(F)F)ccc4[nH]3)c2)c1`, the inhibition was 3.81%.

As for `C=CCc1cc(Cc2cnc(N)nc2N)cc(CCC)c1O`, the inhibition is -0.63%.

For `CC(C)c1ccc(NC(=O)c2ccc(NCCCN(C)Cc3ccccc3)c([N+](=O)[O-])c2)cc1`, the inhibition came out at 0.47%.

Regarding `CN1CCN(Cc2cccc(-c3ccc4c(Nc5ccc(Oc6ccccc6)cc5)ccnc4c3)c2)CC1`, the inhibition was determined as 12.9%.

On to `O=C1CSc2ccc(CNC3CCN(CCc4c(F)cnc5ccc(F)cc45)CC3)nc2N1`, for which the inhibition was -2.82%.

As for `CS(=O)(=O)c1ccc(CCNCc2ccc(-c3cccc(-c4nc5ccccc5[nH]4)c3)cc2)cc1`, the inhibition worked out at 1.41%.

Consider `NCc1cccc(-c2ccc(CNC3CCN(Cc4ccccc4)CC3)cc2)c1`, for which the inhibition came to 6.37%.

Consider `Cc1ccc(-n2cc(CNCC3CCN(CCO)CC3)c(-c3ccc(F)cc3)n2)cc1`, for which the inhibition was determined as 85%.

`Cc1ccc2[nH]c(-c3ccc(C=CC(=O)NC4CCN(Cc5ccccc5)CC4)cc3)nc2c1`: the inhibition came to 2.64%.

As to `Cc1nc(C)n(CC(=O)Nc2cccc(-c3cccc(-c4nc5cc(C(F)(F)F)ccc5[nH]4)c3)c2)n1`, the inhibition is 10.2%.

With `O=C(N[C@@H](CC1CCCCC1)C(=O)NCCN1CCCCC1)c1ccc(O)c(-c2cccc(C(F)(F)F)c2)c1`, the inhibition is 2.41%.

On to `N#Cc1ccc(-c2cnc3ccc(NCc4ccc(S(N)(=O)=O)cc4)nn23)cc1`, for which the inhibition came to 2.42%.

With `COc1nc(Nc2cccc(C)c2)nc(OC)n1`, the inhibition is -0.24%.

As for `COc1cc(-c2cc(-c3ccc(OCCN(C)C)cc3)[nH]c2-c2ccncc2)ccc1Cl`, the inhibition came out at 0.75%.
